# The full list was thinned out, with hits kept by preference.
# BL2 CD40 inh: inhibitors of CD40-induced NF-kB signaling, primary screen, BL2 cells, luciferase reporter, single point; CD40L-induced, 4 h; inhibition, % at 10 µM; 0.94% of 83,000 active; AID 1053188, 2014;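 active = mean inhibition of at least 50% with a set share of replicates also reaching that level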;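 note: 0% = neutral control wells and 100% = IKK inhibitor VII at 50 µM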
# * hit, by the source's call; ! = not confirmed by another sample; [ ] = remark or other dose.
SMILES,BL2 CD40 inh
COc1ccccc1C#Cc1ccc([C@H]2[C@H](C#N)N(C(=O)C3CCC3)[C@H]2CO)cc1,30.8[25 µM]
N#Cc1c(NCCCO)nc(NCc2ccccc2)c2c1CCN(Cc1ccccc1)C2,-1.2
CCOC(=O)C1=C(COC(=O)c2ccccc2OC)NC(=O)NC1C (centres undefined),-4.8
C[C@H]1CN([C@@H](C)CO)C(=O)c2c(c3ccccc3n2C)-c2ccccc2CO[C@@H]1CN(C)C(=O)c1cc(Cl)cc(Cl)c1,39.9[25 µM]
CCNC(=O)[C@@H]1[C@@H](CO)[C@@H]2Cn3c(ccc(-c4cccc(F)c4)c3=O)[C@H]1N2C(=O)c1ccccn1,-9.0[25 µM]
CN1c2ccc(-c3cccc(F)c3)cc2[C@@H]2[C@@H](CCN2S(=O)(=O)c2cccc(F)c2)[C@H]1CO,4.1
COc1cccc2sc(N3CCN(c4nc5ccccc5s4)CC3)nc12,5.2
COc1ccc(OCC(=O)c2c(O)c3ccccc3oc2=O)cc1,-1.1
CCCNC(=O)N1[C@H](C#N)[C@H](c2ccc(C3=CCCCC3)cc2)[C@@H]1CO,61.0*[25 µM]
CO[C@H]1CC[C@H]2CCOc3c(C#N)cccc3C(=O)N(C)CCCC(=O)N(C)C[C@H]1O2,-0.1[25 µM]
N#Cc1ccccc1COC(=O)c1cc(S(=O)(=O)N2CCOCC2)ccc1F,11.5
CN1CCN(C(CNS(=O)(=O)c2ccc(Br)cc2)c2ccc3c(c2)OCO3)CC1 (centres undefined),-2.7
CCCCCCCCCCCCCCCC[n+]1ccccc1,98.6*
Cc1ccccc1S(=O)(=O)N1[C@@H]2CNC[C@H]1C2c1ccc(/C=C/c2ccccc2)cc1 (some centres undefined),51.4*!
CC(=O)Nc1ccc2c(c1)C(=O)N(C)C[C@H](C)[C@H](CN(C)C(=O)NC(C)C)O2,3.9
O=C(C1CC1)N1CC[C@@H]2[C@@H](CO)Nc3ccc(C#Cc4ccc(F)cc4)cc3[C@@H]21,1.5
N#C[C@H]1[C@@H](c2ccccc2C2=CCCC2)[C@H](CO)N1C(=O)NC1CCCCC1,6.5[25 µM]
COc1ccc(-c2ccc3c(c2)[C@H]2[C@H](CCN2C(=O)C2CC2)[C@@H](CO)N3C)cc1,53.1*
COC(=O)C[C@@H]1CC[C@@H]2[C@@H](COc3ccc(NC(=O)Nc4cccc(C#N)c4)cc3C(=O)N2C)O1,6.1[25 µM]
C[C@@H]1CCCCO[C@@H](CN(C)CC2CCCCC2)[C@@H](C)CN([C@@H](C)CO)C(=O)c2cc(NC(=O)Nc3ccc(C(F)(F)F)cc3)ccc2O1,96.9*[25 µM]
COc1ccc(S(=O)(=O)Nc2ccc3c(c2)C(=O)N([C@H](C)CO)C[C@H](C)[C@H](CN(C)Cc2ccc(C(F)(F)F)cc2)OCCCC[C@H](C)O3)cc1,37.1[25 µM]
C[C@H](CO)N1C[C@H](C)[C@H](CN(C)Cc2ccccc2)OCc2ccccc2-c2ccccc2C1=O,11.4
O=C(Nc1ccc(F)cc1)N1C[C@@H]2N[C@H](C1)C2c1ccc(/C=C/c2ccccc2)cc1 (some centres undefined),24.5[25 µM]
CC(=NNC(=O)c1ccncc1)c1ccccc1O,-48.4
COc1ccc(S(=O)(=O)Nc2ccc3c(c2)C(=O)N([C@H](C)CO)C[C@@H](C)[C@H](CN(C)Cc2ccc(C(F)(F)F)cc2)OCCCC[C@@H](C)O3)cc1,50.2*[25 µM]
SMILES,BL2 CD40 inh
CCc1cc2c(=O)c(-c3ccc4c(c3)OCCO4)coc2c(CN2CCCCC2C)c1O (centres undefined),32.4*
O=C(Cn1ncc(Cl)c(Cl)c1=O)NC1CCCCC1,97.2*
C[C@H]1CN([C@@H](C)CO)C(=O)c2cc(NS(=O)(=O)c3cccs3)ccc2O[C@@H]1CN(C)Cc1ccc(C(=O)O)cc1,8.7[25 µM]
COc1ccc(NC(=O)c2ccc(OCC3CCCO3)cc2)cc1OC (centres undefined),-27.7
N#Cc1cccc(-c2ccc([C@@H]3[C@@H](CO)N4CCCCN(C(=O)Nc5cccc(F)c5)C[C@H]34)cc2)c1,16.5[25 µM]
O=C1C(=C(I)I)c2ccccc2-c2ccccc21,106.0*
O=C(O)c1cc(-c2ccccc2)c(N2CCOCC2)s1,7.7
O=C(C[C@@H]1C[C@H]2c3cc(NC(=O)C4CCOCC4)ccc3O[C@H]2[C@@H](CO)O1)NCc1cc(F)ccc1F,-12.3[25 µM]
C[C@H]1CN(C)C(=O)Cc2cc(N(C)C)ccc2O[C@H]1CN(C)C,2.7
CC(C)CC(=O)Nc1ncc([N+](=O)[O-])s1,3.9
CN1C(=O)c2cc(NC(=O)C3CCCCC3)ccc2OC[C@@H]2O[C@H](CC(=O)NCC3CCCCC3)CC[C@@H]21,5.2
C[C@@H](NC(=O)C[C@@H]1C=C[C@@H](NS(=O)(=O)c2cccc(F)c2)[C@H](CO)O1)c1ccccc1,1.9[25 µM]
O=C(O)CCSc1nc2ccccc2s1,14.0
COc1cccc(CNC(=O)[C@H]2[C@H](CO)[C@H]3Cn4c(cccc4=O)[C@@H]2N3C(=O)C2CCCC2)c1,-5.6[25 µM]
CCCNC(=O)N1[C@H](CO)[C@@H](c2ccc(C3=CCCCC3)cc2)[C@@H]1C#N,1.1[25 µM]
O=C(C[C@@H]1C[C@@H]2c3cc(NC(=O)Nc4ccc(C(F)(F)F)cc4)ccc3O[C@@H]2[C@H](CO)O1)NCc1cccnc1,16.8[25 µM]
O=C(c1ccccc1)N1CC[C@@H]2[C@H]1c1cc(-c3ccccc3F)ccc1N[C@@H]2CO,3.5
Cc1ccc(S(=O)(=O)c2c(C)cc(C)nc2N2CCCCC2)cc1,12.8
CC=Cc1ccc2n(c1=O)C[C@@H]1[C@@H](CO)[C@H](C(=O)NCC(F)(F)F)[C@H]2N1C(=O)C1CCC1 (mixture of isomers),8.5
CCc1ccc2oc(-c3ccc(OC)cc3)cc(=Nc3c(C)n(C)n(-c4ccccc4)c3=O)c2c1,50.0*
CN(C)C(=O)C(CCN1CCC(O)(c2ccc(Cl)cc2)CC1)(c1ccccc1)c1ccccc1,50.1*
C[C@H](CO)N1C[C@H](C)[C@@H](CN(C)C(=O)Nc2ccccc2C(F)(F)F)OCc2ccccc2-c2c(n(C)c3ccccc23)C1=O,8.3[25 µM]
O=C1c2ccccc2-c2nc3ccccc3cc21,-83.9
CN1[C@@H]2Cn3c(ccc(C4=CCCC4)c3=O)[C@H]1[C@@H](C(=O)N1CCOCC1)[C@@H]2CO,2.0[25 µM]
Cc1ccc2oc(-c3cccc(NC(=O)C4CCCO4)c3)nc2c1 (centres undefined),-26.6
SMILES,BL2 CD40 inh
Cc1ccc(NC(=S)NNC(=S)Nc2ccc(C)cc2)cc1,-42.4
COc1ccccc1NC(=O)N[C@H]1CC[C@@H](CCNS(=O)(=O)c2ccc(Cl)cc2)O[C@@H]1CO,-1.2[25 µM]
COc1cc(/C=C/c2ccc(OC)cc2OC)cc(OC)c1,-22.3[25 µM]
CCCNC(=O)[C@H]1[C@H](CO)[C@H]2Cn3c(ccc(-c4cncnc4)c3=O)[C@H]2N1C(=O)c1ccccc1F,0.4[25 µM]
Cc1ccc(N2CC(C(=O)Nc3nccs3)CC2=O)cc1Cl (centres undefined),60.9*
CC(C)NC(=O)N(C)C[C@@H]1Oc2ccc(N)cc2C(=O)N(C)C[C@@H]1C,-1.0
C/C=C/c1ccc([C@@H]2[C@@H](CO)N(C(C)=O)[C@H]2CNC(=O)CC2CC2)cc1,-6.0
N#C[C@H]1[C@H](c2ccccc2-c2cccc(F)c2)[C@@H](CO)N1C(=O)NC1CCCCC1,15.4[25 µM]
C[C@H]1CN(C)C(=O)c2cc(N)ccc2O[C@@H]1CN(C)C(=O)OC(C)(C)C,-2.3
COc1ccccc1Nc1nc(NCc2ccco2)c2ccccc2n1,-20.5
CC(=O)N(C)C[C@H]1Oc2c(cccc2N(C)C)C(=O)N(C)C[C@@H]1C,5.5
CC1=C(SCCO)C(=O)c2ccccc2C1=O,91.2*[25 µM]
